Artemis endo inh: Artemis (human) endonuclease inhibition; Q96SD1; recombinant Artemis, quenched FAM hairpin cleavage fluorescence; inhibition, % at 10 µM; actives 0.78% (n = 30,000); AID 686954;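 active means at 10 µM dose, at least 30% inhibition, measured as corrected fluorescence normalized to stimulator and neutral control wells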
Hits are given with their value; 0 = inactive. The sample as a whole holds a higher share of hits than the screen did.

SMILES	Artemis endo inh
Cc1ccccc1C(O)(Cc1ccccc1)C1CN2CCC1CC2 (stereo not given)	0
Cc1ccc(Cl)cc1-n1c(O)c(C=NCCCN2CCOCC2)c(=O)[nH]c1=O	0
Cc1cc(NC(=O)COC(=O)c2c(C)nn(Cc3ccccc3Cl)c2C)no1	88.5
O=C(COC(=O)Cc1ccccc1)Nc1ncc(Cl)cc1Cl	0
CCNCC1(c2ccc(OC)c(OC)c2)CCCC1	0

Screening data (PubChem)
